aSyn 5UTR act – Activators via SNCA 5'UTR binding, MLPCN; 300,000 tested, 7.1% active; alpha-synuclein 5'UTR reporter, activators screen; AID 1814, 2009; activity score, % (tested at 7.5 µM), hits read low; in the data active means activity score below about -60%
Starred values were filed as active, the others as inactive. A selection follows.

SMILES	aSyn 5UTR act
CC(=O)N1CCOc2ccc(S(=O)(=O)N3CCCCC3)cc21	-250*
Cn1c(SCC(=O)c2ccccc2)nnc1-c1cccs1	-102*
CC1CCC(NC(=O)Cn2c(=O)[nH]c3ccsc3c2=O)CC1 (centres undefined)	-130*
COc1ccc(-c2nnc(SCc3ccccc3F)o2)cc1	-163*
Cc1ccc(O)c(N=Cc2sc3ccccc3c2Cl)c1	-90*
Nc1oc2ccccc2c(=O)c1-c1ccc2c(c1)OCO2	-75*
COC(=O)C1CCN(C(=O)CCCOc2ccccc2)CC1	-83*
O=C(NCCc1ccccc1)c1n[nH]c2ccccc12	-144*
CCc1ccc(NC(=O)N2CCC(c3ccccc3)C2)cc1 (centres undefined)	-172*
O=S(=O)(Nc1cccc(-c2ccc(N3CCCCCC3)nn2)c1)c1ccc(C(F)(F)F)cc1	-88*
COc1cc(/C=C(\C#N)c2nc3ccccc3[nH]2)ccc1Oc1ccc([N+](=O)[O-])cn1	-104*
Clc1ccc(-c2nnn(Cc3nc4ccccc4s3)n2)cc1	-138*
CC(C)(C)c1cc(NC(=O)c2cccc([N+](=O)[O-])c2)no1	-111*
CCn1c(SCC(=O)c2ccccc2)nnc1-c1cnccn1	-78*
COc1ccc(-c2csc(NC(=O)COC(=O)C3=COCCO3)n2)cc1	-128*
N#Cc1ccsc1NC(=O)c1ccc(Cl)c([N+](=O)[O-])c1	-116*
Nc1ccc(-c2nnc(-c3ccc(N)cc3)o2)cc1	-106*
C[C@]12CCC(=O)C=C1CC[C@@H]1[C@@H]2[C@@H](O)C[C@]2(C=O)[C@@H](C(=O)CO)CC[C@@H]12	-78*
c1csc(-c2nc3ccccc3s2)c1	-148*
C/C(=N\Nc1ccc(C(=O)O)cc1)c1ccc(-n2ccnc2)cc1	-70*
Cc1cc([N+](=O)[O-])ccc1NC(=O)/C=C/c1cccs1	-158*
COc1ccccc1-c1cc(C(=O)Nc2cccnc2)no1	55
COc1cccc(C(=O)N=c2sc3c(C)ccc(OC)c3n2C)c1	-209*
N#C/C(=C/c1ccc(OCc2ccccc2)cc1)C(=O)NC1CCCCC1	-121*
COc1cc(/C=N/Nc2nc(N3CCCC3)nc(N3CCCC3)n2)ccc1OCc1ccccc1F	-72*
SMILES	aSyn 5UTR act
CC1(C)NC(=O)N(CCCOc2ccc(Br)cc2Cl)C1=O	-148*
COc1ccccc1C(=O)Nc1ccc(Br)cc1C	-96*
COc1ccc(NC(=O)c2ccc3c(c2)N(C)CCS3)cc1	-148*
S=C(Nc1ccc2nsnc2c1)NC1CCCCC1	-163*
COc1ccc(C(=O)Nc2ccc3nc(C)c(C)nc3c2)cc1	-87*
c1ccc(-c2nnc(-c3ccco3)o2)cc1	-137*
O=C1c2ccccc2C(=O)N1CCc1c[nH]c2ccccc12	-172*
CC(N=c1ccccn1C(=O)Nc1ccc(Cl)cc1)c1ccco1 (centres undefined)	-121*
COc1cccc(Nc2ccc(C(=O)O)cc2N)c1	-118*
COc1ccc(C(=O)/C(=C/c2cccs2)c2nc3ccccc3o2)cc1	-136*
COc1ccc(CN(C)CC(=O)Nc2ccccc2-c2ccccc2)c(OC)c1	46
CC(C)Sc1nc(N)nc(-c2cccs2)c1C#N	-146*
CCc1nc(SCc2ccc(OC)cc2)n[nH]1	-82*
CCOC(=O)c1ccc(NC(=O)C2C3CCC(C3)C2C(=O)O)cc1 (centres undefined)	-62*
Clc1ccc(SCc2nc3ccccc3[nH]2)cc1	-112*
CCOC(=O)c1cn2nc(Oc3ccc(C)cc3)ccc2n1	-75*
O=C(/C=C/c1ccccc1)Nc1scc(-c2ccccc2)c1C(=O)O	-84*
Cc1cc(C(=O)CSc2cccc[n+]2[O-])c(C)n1-c1ccc(OC(F)F)cc1	-103*
NC(=O)c1c(NC(=O)C2CCCO2)sc2c1CCCC2 (centres undefined)	-74*
Nc1cccn2c(-c3ccc(Cl)c(Cl)c3)cnc12	-183*
Nc1c(-c2ccccc2)cnc2cc(-c3ccccc3)nn12	-121*
O=[N+]([O-])c1ccc(/C=N/Nc2nc3ccccc3o2)cc1	-186*
Cc1cccc2c(N=Nc3ccccc3)c(O)[nH]c12	-112*
CN(C)c1ccc(N=Nc2nc3ccccc3n2C)cc1	-117*
C(=N\N1CCN(c2ccccc2)CC1)/c1ccccc1	-123*
SMILES	aSyn 5UTR act
CSc1ccc(C2c3[nH]c4ccccc4c3CCN2C(=O)c2ccnn2C)cc1 (centres undefined)	-166*
CCOC(=O)c1snc(C(=O)NC2CCCCC2)c1N	-150*
O=C1c2ccccc2C(=O)c2cc(NC(=O)C3CC3)ccc21	-161*
Cc1cc(C(=O)NNC(=O)c2ccc(Cl)cc2Cl)c(C)o1	-76*
FC(F)Oc1ccc(N=C2SCC3CCCCN23)cc1 (centres undefined)	-206*
CCOC(=O)c1ccc(N2CN(CC)CNC2=S)cc1	64
C/C(=N\Nc1ccc(C(=O)O)cc1)c1ccc2c(c1)Nc1ccccc1S2	-110*
c1ccc(SCc2nc3ccccc3s2)nc1	-113*
Cc1ccc(O)c(NC(=O)CCC2CCCCC2)c1	-152*
O=c1oc2ccccc2cc1-c1nc(-c2cccs2)cs1	-133*
CC(C)=CCC/C(C)=C/CC(C)(C)CNCCN1CCNCC1	-64*
O=C(NCc1cccnc1)c1ccc(-c2cc3ccccc3oc2=O)cc1	-139*
O=C(Nc1ccc2ccccc2n1)Nc1cccs1	-62*
Cc1c(C)c2ccc(OCC(=O)Nc3ccccn3)c(C)c2oc1=O	110
COc1ccc(OC)c2c1C(=O)C(Cl)=C(Cl)C2=O	-89*
CN(C)c1nc2ccc(OCCN3CCCCC3)cc2s1	-71*
